Results filed as inconclusive are left out. Calls of active or inactive are those of the source. The call rests on the fitted dose curve; in most records, active means well fitted inhibition curve with a large enough effect; inconclusive means small, poorly fitted or top-dose-only effect; inactive means flat fitted curve, though single readings scatter.
Tests used:
Assay in all cases: qHTS profiling for inhibitors of Plasmodium falciparum proliferation (AID 504749); further: nearly all actives have a fitted effect of over 60% in size
Settings in all cases: P. falciparum in erythrocytes, SYBR Green DNA, 72 h; series mostly up to 28.7 µM
[1] = tested on: PC26
How it was run: (§1)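 Infected RBCs, 0.3% parasitemia/2.5% Hct final; cpd 72 h, 37 C, 5% CO2; lysis buffer with saponin/triton/SYBR Green I, o/n RT dark; FI 485/535; norm. to artemisinin (0.29 uM) and DMSO.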

[2] = tested on: PC49
How it was run: as §1

[3] = tested on: SC27B
How it was run: as §1

[4] = tested on: TAB109
How it was run: as §1

[5] = tested on: TAB113
How it was run: as §1

[6] = tested on: TAB165
How it was run: as §1

[7] = tested on: W2
How it was run: as §1

Measured: Potency
Potency means the concentration at half of the fitted maximal effect.

Cn1sc(Cl)cc1=O
inactive: all assays above

ClC1C(Cl)C(Cl)C(Cl)C(Cl)C1Cl (stereo not given)
inactive: all assays above

O=C(O)C(Cl)(Cl)Cl
inactive: all assays above

c1csc(C2(N3CCCCC3)CCCCC2)c1
active: [7] 9.53 µM
inactive: all other assays above

ClCC1CO1 (stereo not given)
inactive: all assays above

O=C(CCl)c1ccc(Oc2ccc(C(=O)CCl)cc2)cc1
inactive: all assays above

CC(C)(O)C1C2OC(=O)C1C1(O)CC3OC34C(=O)OC2C14C (stereo not given)
inactive: all assays above

CN1c2ccccc2C(NCCCCCCC(=O)O)c2ccc(Cl)cc2S1(=O)=O (stereo not given)
inactive: all assays above

CCC(N)Cc1c[nH]c2ccccc12 (stereo not given)
inactive: all assays above

CCON=O
inactive: all assays above

CNC(C)C(O)c1ccc(O)cc1 (stereo not given)
inactive: all assays above

COc1ccc(OC)c(C(O)C(C)N)c1 (stereo not given)
inactive: all assays above

O=[N+]([O-])c1ccc(F)c([N+](=O)[O-])c1
inactive: all assays above

CN1C2CCC1CC(OC(c1ccccc1)c1ccc(Cl)cc1)C2 (stereo not given)
active: [1] 7.57 µM | [2] 5.01 µM | [3] 11.2 µM | [4] 7.08 µM | [5] 7.94 µM | [6] 5.01 µM | [7] 2.39 µM

CC(C)CCON=O
inactive: all assays above
